For seven compounds, growth results are on record in PubChem BioAssay (NCI).

Molecules are shown by their SMILES. “And” between values parts separate entries of the source, which are not always exact repeats. Equal entries are not always repeated. The panel holds about 83,000 compounds, 20% with a hit somewhere; the sample as a whole holds those more often.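 Cell lines were cultured in 96-well plates, exposed to a single compound concentration, and assessed for percent growth 48 hours later.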 The source made the active and inactive calls. Rule for the calls: active = growth percent below 10; inactive = the rest.

Among the test systems are NCI-H23 lung; NCI-H226 lung; NCI-H322M lung; HOP-62 NSCLC; NCI-H460 lung; HOP-92 NSCLC; NCI-H522 lung; A549/ATCC NSCLC; 786-0 renal; COLO 205 colon; DU-145 prostate; K-562 leukemia; MALME-3M melanoma; MDA-MB-231 breast; RXF 393 renal; SF-268 CNS; SF-295 CNS; SF-539 CNS; UACC-257 melanoma; M14 melanoma.
Assay in all cases: NCI-60 one-dose screen, 48 h (100 = growth as untreated, 0 = no growth, -100 = all killed)
Common to all, as to conditions: 10 µM unless noted

In the case of `O=[N+]([O-])c1ccc(/C=N\NC(=S)Nc2ccc(F)cc2)cc1`, the growth is 101% (inactive) and 88.3% (inactive) in the assay on NCI-H23 lung; 105% (inactive) and 91.1% (inactive) with NCI-H226 lung; 86.6% (inactive) and 97.9% (inactive) in the assay with NCI-H322M lung; 105% (inactive) and 94.6% (inactive) with HOP-62 NSCLC; 95.3% (inactive) and 87% (inactive) in the assay with NCI-H460 lung; 107% (inactive) and 75.7% (inactive) with HOP-92 NSCLC. In addition, the growth was 95% (inactive) and 104% (inactive) with NCI-H522 lung; 82.1% (inactive) and 90.9% (inactive) in the assay with A549/ATCC NSCLC; 105% (inactive) and 98.5% (inactive) in the assay on 786-0 renal; 104% (inactive) and 103% (inactive) in the assay with COLO 205 colon; 102% (inactive) and 87.1% (inactive) in the assay on DU-145 prostate; 104% (inactive) in the assay with K-562 leukemia. Further, the growth with MALME-3M melanoma is 92.6% (inactive); with MDA-MB-231 breast, 77.5% (inactive) and 77.6% (inactive); in the assay with RXF 393 renal, 98% (inactive) and 105% (inactive); in the assay with SF-268 CNS, 102% (inactive) and 99.8% (inactive); with SF-295 CNS, 102% (inactive); in the assay with SF-539 CNS, 102% (inactive) and 58.6% (inactive). In addition, the growth is 91.4% (inactive) and 104% (inactive) in the assay with UACC-257 melanoma; 113% (inactive) and 96.8% (inactive) with M14 melanoma.
With `O=C(Nc1ccc(Cl)cc1)c1cc2ccccc2cc1O`, the growth was 12.2% (inactive) and 4.22% (active) with NCI-H23 lung; 54.4% (inactive) and 42.1% (inactive) in the assay with NCI-H226 lung; 17.1% (inactive) and 19.6% (inactive) in the assay with NCI-H322M lung; 63.6% (inactive) and 5.51% (active) in the assay with HOP-62 NSCLC; 8.06% (active) and -15.7% (active) in the assay with NCI-H460 lung; -9.86% (active) in the assay on HOP-92 NSCLC. Also, the growth was 26.1% (inactive) and -32.3% (active) with NCI-H522 lung; 68.2% (inactive) and 26.4% (inactive) with A549/ATCC NSCLC; 67.1% (inactive) and -31.9% (active) in the assay on 786-0 renal; 91.4% (inactive) and 70.4% (inactive) with COLO 205 colon; 29.6% (inactive) and 10% (inactive) with DU-145 prostate; 14.1% (inactive) and 7.46% (active) in the assay with K-562 leukemia. In addition, the growth in the assay with MALME-3M melanoma was 29.4% (inactive) and 17% (inactive); in the assay with MDA-MB-231 breast it was 52.7% (inactive) and 41.7% (inactive); with RXF 393 renal, 53.6% (inactive) and -17% (active); with SF-268 CNS it was 53.6% (inactive) and 24.9% (inactive); in the assay on SF-295 CNS, 10.2% (inactive) and 3.7% (active); in the assay on SF-539 CNS, 22.7% (inactive) and 12.5% (inactive). Moreover, the growth in the assay on UACC-257 melanoma is 20.7% (inactive); in the assay with M14 melanoma it was 55% (inactive) and 7.47% (active).
Turning to `Oc1nc(NCCc2ccccc2)sc1/C=C1\C=Nc2ncccc21`, the growth was 2.96% (active) and 9.1% (active) in the assay on NCI-H23 lung; 22.4% (inactive) and 3.3% (active) in the assay with NCI-H226 lung; 19.6% (inactive) and 5.21% (active) in the assay with NCI-H322M lung; -2.98% (active) and 19.9% (inactive) in the assay on HOP-62 NSCLC; 15.1% (inactive) and 14.1% (inactive) with NCI-H460 lung; 11.8% (inactive) and -9.73% (active) in the assay with HOP-92 NSCLC. Besides, the growth in the assay with NCI-H522 lung was 4.33% (active) and 26.6% (inactive); with A549/ATCC NSCLC it was 8.14% (active) and 19.1% (inactive); in the assay with 786-0 renal it was 19.7% (inactive) and 9.01% (active); in the assay with COLO 205 colon, -6.84% (active) and 4.78% (active); in the assay with DU-145 prostate, 15.3% (inactive) and 20.7% (inactive); with K-562 leukemia it was 28.5% (inactive) and 29.9% (inactive). Also, the growth in the assay on MALME-3M melanoma is 44.8% (inactive) and 30.6% (inactive); in the assay on MDA-MB-231 breast, 25.9% (inactive) and 25.5% (inactive); in the assay with RXF 393 renal, -30.1% (active) and -20.2% (active); with SF-268 CNS it was 8.87% (active) and 10.4% (inactive); in the assay with SF-295 CNS, 18.7% (inactive) and 22.6% (inactive); with SF-539 CNS it was -37.2% (active) and 0.397% (active). The growth in the assay on UACC-257 melanoma was -1.71% (active) and 14.6% (inactive); with M14 melanoma, 31.7% (inactive) and 29.9% (inactive).
Turning to `O=c1c2ccccc2nc2n1Cc1nc3ccccc3c(=O)n1C2`, the growth was 92.2% (inactive) and 100% (inactive) with NCI-H23 lung; 89.5% (inactive) and 97.8% (inactive) in the assay with NCI-H226 lung; 97.8% (inactive) and 102% (inactive) in the assay with NCI-H322M lung; 114% (inactive) and 105% (inactive) in the assay with HOP-62 NSCLC; 95.1% (inactive) and 101% (inactive) in the assay with NCI-H460 lung; 95.3% (inactive) and 114% (inactive) in the assay with HOP-92 NSCLC. Further, the growth in the assay with NCI-H522 lung was 89.9% (inactive) and 93.3% (inactive); in the assay on A549/ATCC NSCLC, 102% (inactive) and 100% (inactive); in the assay on 786-0 renal, 103% (inactive) and 104% (inactive); in the assay on COLO 205 colon, 111% (inactive) and 130% (inactive); with DU-145 prostate it was 96.4% (inactive) and 102% (inactive); in the assay with K-562 leukemia it was 107% (inactive) and 62.5% (inactive). Besides, the growth was 80.1% (inactive) and 108% (inactive) in the assay with MALME-3M melanoma; 99.2% (inactive) and 105% (inactive) in the assay on MDA-MB-231 breast; 107% (inactive) and 108% (inactive) in the assay with RXF 393 renal; 87.5% (inactive) and 103% (inactive) in the assay with SF-268 CNS; 105% (inactive) and 112% (inactive) in the assay with SF-295 CNS; 99% (inactive) and 102% (inactive) in the assay with SF-539 CNS. In addition, the growth is 98.3% (inactive) and 112% (inactive) in the assay with UACC-257 melanoma; 89.3% (inactive) and 94.1% (inactive) with M14 melanoma.
As for `CC1CCCC(=O)O1` (stereo not given), the growth was 104% (inactive) and 97.1% (inactive) with NCI-H23 lung; 93.3% (inactive) and 101% (inactive) with NCI-H226 lung; 106% (inactive) in the assay with NCI-H322M lung; 94.3% (inactive) and 96.5% (inactive) in the assay with HOP-62 NSCLC; 104% (inactive) and 112% (inactive) in the assay with NCI-H460 lung; 91.8% (inactive) in the assay with HOP-92 NSCLC. Besides, the growth in the assay on NCI-H522 lung is 86.3% (inactive) and 104% (inactive); in the assay on A549/ATCC NSCLC, 108% (inactive) and 97.9% (inactive); with 786-0 renal, 92.6% (inactive) and 93.3% (inactive); with COLO 205 colon it was 107% (inactive) and 122% (inactive); in the assay with DU-145 prostate it was 106% (inactive) and 107% (inactive); in the assay with K-562 leukemia, 104% (inactive) and 108% (inactive). Besides, the growth was 104% (inactive) with MALME-3M melanoma; 103% (inactive) and 111% (inactive) with MDA-MB-231 breast; 101% (inactive) and 112% (inactive) in the assay with RXF 393 renal; 102% (inactive) and 111% (inactive) with SF-268 CNS; 99.5% (inactive) and 102% (inactive) in the assay on SF-295 CNS; 100% (inactive) and 94.7% (inactive) in the assay with SF-539 CNS. The growth with UACC-257 melanoma is 104% (inactive) and 98.9% (inactive); in the assay with M14 melanoma, 101% (inactive) and 105% (inactive).
As for `C/C(=N\NC(=O)c1ccncc1)c1ccccc1O`, the growth is 42.5% (inactive) and 30.4% (inactive) with NCI-H23 lung; 54.5% (inactive) and 58.8% (inactive) in the assay with NCI-H226 lung; 30.3% (inactive) and 20.7% (inactive) in the assay on NCI-H322M lung; 34.3% (inactive) and 33.7% (inactive) in the assay on HOP-62 NSCLC; 19.3% (inactive) and 14% (inactive) in the assay on NCI-H460 lung; 44.5% (inactive) and 36.7% (inactive) in the assay with HOP-92 NSCLC. Also, the growth in the assay with NCI-H522 lung is 8.84% (active); in the assay on A549/ATCC NSCLC, 36.4% (inactive) and 40% (inactive); in the assay on 786-0 renal it was 31.4% (inactive) and 22.6% (inactive); in the assay with COLO 205 colon, 13.9% (inactive) and 8.85% (active); with DU-145 prostate, 40.8% (inactive) and 45.2% (inactive); in the assay on K-562 leukemia it was 35.6% (inactive) and 35.4% (inactive). For the same compound, the growth in the assay on MALME-3M melanoma was 65.6% (inactive) and 53.4% (inactive); with MDA-MB-231 breast, 34.9% (inactive) and 36.2% (inactive); in the assay with RXF 393 renal it was 63.6% (inactive) and 75.4% (inactive); with SF-268 CNS, 37.1% (inactive) and 40.5% (inactive); in the assay on SF-295 CNS it was 40.2% (inactive) and 39.3% (inactive); with SF-539 CNS, 52.9% (inactive) and 30.2% (inactive). Moreover, the growth in the assay with UACC-257 melanoma was 43.9% (inactive) and 25.1% (inactive); in the assay on M14 melanoma, 27.5% (inactive) and 33.5% (inactive).
With `CCN(CC)CCCC(CNc1ccnc2cc(Cl)ccc12)c1ccc(Cl)cc1` (stereo not given), the growth in the assay on NCI-H23 lung was 48.9% (inactive) and 54.3% (inactive); in the assay on NCI-H226 lung it was 4.19% (active) and 25.2% (inactive); in the assay with NCI-H322M lung, -33.5% (active) and 46.5% (inactive); with HOP-62 NSCLC, 4.57% (active) and 88.8% (inactive); with NCI-H460 lung it was 24.3% (inactive) and -63.6% (active); with HOP-92 NSCLC, -51.5% (active) and -68.6% (active). For the same compound, the growth with NCI-H522 lung was -49.4% (active) and -59.6% (active); in the assay on A549/ATCC NSCLC, 4.3% (active) and 61.4% (inactive); in the assay with 786-0 renal, -83.4% (active) and -97.3% (active); with COLO 205 colon, -61.9% (active) and -85.6% (active); in the assay with DU-145 prostate, 34.5% (inactive) and 29.6% (inactive); in the assay on K-562 leukemia it was -69% (active) and -71% (active). In addition, the growth in the assay with MALME-3M melanoma is -91.3% (active) and -77.4% (active); with MDA-MB-231 breast, -58.2% (active) and 38.7% (inactive); in the assay on RXF 393 renal, -64.7% (active) and 22.7% (inactive); with SF-268 CNS, -19.4% (active) and -34.3% (active); in the assay with SF-295 CNS it was -69.7% (active) and -71.8% (active); in the assay on SF-539 CNS, -87.6% (active) and -92.2% (active). Also, the growth in the assay on UACC-257 melanoma was -67.8% (active) and -86.2% (active); in the assay with M14 melanoma, -84.7% (active) and -71.4% (active).
